# PubChem BioAssay (NCI)
# About 83,000 compounds went through this panel and 20% of them were active in at least one assay; those are over-represented in the sample as a whole.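 Percent growth is the endpoint: 0 to 100 indicates growth inhibition (40 means 60% inhibition), 0 means no net growth, and negative values indicate cell death.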 Unmarked numbers belong to inactive results. The source made the active and inactive calls. Rule for the calls: active = growth percent below 10; inactive = the rest.
# Legend:
# Test in all cases: NCI-60 one-dose screen, 48 h (100 = growth as untreated, 0 = no growth, -100 = all killed)
# Details in all cases: 10 µM unless noted
# [1] = tested on: NCI-H23 lung
# [2] = tested on: NCI-H322M lung
# [3] = tested on: HOP-62 NSCLC
# [4] = tested on: NCI-H460 lung
# [5] = tested on: HOP-92 NSCLC
# [6] = tested on: NCI-H522 lung
# [7] = tested on: 786-0 renal
# [8] = tested on: COLO 205 colon
# [9] = tested on: DU-145 prostate
# [10] = tested on: K-562 leukemia
# [11] = tested on: MALME-3M melanoma
# [12] = tested on: MDA-MB-231 breast
# [13] = tested on: RXF 393 renal
# [14] = tested on: SF-268 CNS
# [15] = tested on: SF-295 CNS
# [16] = tested on: SF-539 CNS
# [17] = tested on: UACC-257 melanoma
# [18] = tested on: M14 melanoma
# [19] = tested on: A549/ATCC NSCLC
SMILES,growth [1] [%],growth [2] [%],growth [3] [%],growth [4] [%],growth [5] [%],growth [6],growth [7],growth [8],growth [9] [%],growth [10],growth [11] [%],growth [12],growth [13],growth [14] [%],growth [15],growth [16] [%],growth [17] [%],growth [18] [%],growth [19] [%]
COc1ccc2c(c1)O/C(=C/c1ccc(OCC(=O)Nc3ccc(S(N)(=O)=O)cc3)cc1)C2=O,100,97.8,104,101,91.4,80.7%,96.7%,114%,101,85.7%,111,94.7%,97.2%,94.8,106%,97.7,102,102,
COc1cc2nc(C(=O)N3CCCCC3)cc(Nc3ccccc3)c2cc1OC,96.7,96.1,96,102,73.3,65.7%,95.3%,116%,92.8,,116,88.6%,101%,84.2,96.3%,95.5,108,116,98.1
CCN(CC)CCNC(=O)c1c(C)[nH]c(/C=C2\C(=O)Nc3cc(NC(=O)NC(=O)c4ccc(OC)cc4F)ccc32)c1C,103,105,109,83.7,94.9,104%,-55.6% (active),94.7%,97.3,10.9%,108,77.8%,66.4%,102,117%,94.7,111,105,85.3
Cc1cc(SCc2ccc(Cl)cc2Cl)nc(SCc2ccc(Cl)cc2Cl)n1,98.2,96.5,108,104,112,89.1%,103%,113%,105,110%,88.9,101%,108%,102,95.8%,98,98.8,97.5,96.6
CCOC(=O)C1=C(N)Oc2cc(OC)ccc2C1c1ccc(F)c(F)c1 (stereo unspecified),45.1,46.8,37.7,16.8,,-6.42% (active),33.1%,25.2%,37.7,11.2%,59.3,47.4%,-9.59% (active),51.3,17.7%,17.8,53.4,18,42.1
COc1cc(/C=C/C(=O)c2c(C)[n+]([O-])c3ccccc3[n+]2[O-])ccc1O,95.5,99.4,125,91.4,42.2,71%,62.4%,121%,101,85.2%,103,81.5%,111%,95.5,89.3%,100,98.9,103,103
CN[C@@H](CCCNC(N)=NC/C=C(/C)CCC=C(C)C)C(=O)N(C)[C@@H](CCCNC(N)=NCC=C(C)C)C(=O)N[C@H](C)[C@H](OS(=O)(=O)O)c1ccc(OS(=O)(=O)O)c(COS(=O)(=O)O)c1,99.9,102,102,110,100,83.9%,97.1%,108%,108,110%,117,95.5%,102%,101,112%,104,92.5,105,89.7
COc1ccc(OCC(O)CN2CCN(c3ccc(Cl)cc3)CC2)cc1 (stereo unspecified),228,89.6,103,93.4,97.9,74.3%,151%,95.7%,112,105%,106,88.1%,98%,105,92.1%,95.5,81.9,102,93.2
Nc1nccc(=S)[nH]1,92.7,101,100,107,110,63.2%,99.7%,127%,112,97.8%,112,112%,92.5%,98.6,103%,107,75.7,106,74.3
O=C(O)c1ccccc1C(=O)c1ccc(I)cc1,102,104,88.7,,78.3,75.5%,99%,103%,109,104%,98.3,110%,108%,106,102%,98.9,117,98.2,98.4
c1ccc([Se]CCCN2CCN(CCC[Se]c3ccccc3)CC2)cc1,106,121,94.5,103,87.3,119%,96.4%,135%,109,129%,123,98.8%,44.6%,109,-58.4% (active),112,104,90.3,
CC(=O)c1cc2c(N)c(C(=O)Nc3cccc(Cl)c3)sc2nc1C,91,77.7,90.4,45.7,58.3,72.9%,89.1%,40.7%,87.3,,102,87.5%,79.7%,93.2,84.3%,85.3,82.5,67.1,39.3
COc1ccc(SC2c3ccc(O)cc3Oc3nc(N)c(C#N)c(N)c32)cc1 (stereo unspecified),93.3,79.2,,79.3,112,86.3%,81.6%,115%,93.1,,99.3,101%,122%,57.3,76.8%,52.1,106,105,84.6
Oc1ccc(Cl)cc1Sc1cc(Cl)ccc1O,93.3,115,98.4,107,63.6,81.6%,110%,105%,98.9,93.3%,86.2,96.4%,62%,87.8,108%,97.6,94.7,95.8,95.5
CC(=O)n1cc(/C=C2\N=C(c3ccc(Cl)cc3)N(c3ccc(S(=O)(=O)Nc4nccs4)cc3)C2=O)c2ccccc21,89,85.8,97.6,82.1,95.9,60%,88.6%,115%,102,59.6%,120,95.5%,86.7%,83,85.6%,90.6,99.7,83.4,91
O=c1[nH]ccc2nc(N3CCC(O)CC3)nc(Nc3cccc(C(F)(F)F)c3)c12,62.2,,92.9,73.4,105,51.7%,58.3%,35.7%,72,44.7%,64.5,88.3%,54.4%,67.1,96.8%,80.4,16.3,39.1,53.4
O=C(O)c1cccc2oc(-c3ccccc3O)nc12,54.4,58.7,43.6,25.2,48.8,31.4%,59.5%,12.4%,63.6,60.9%,70.9,51.9%,61%,45,31.7%,50,80.2,54.8,42
Cn1cnc([N+](=O)[O-])c1N1c2ccncc2Sc2ccncc21,91.2,,93.3,106,77.1,72.5%,110%,89.6%,108,83.2%,84,85.1%,100%,101,86.7%,96.3,101,101,104
COc1ccc(/C=C/C(=O)/C=C(/C=C/c2ccc(OC)c(OC)c2OC)OB(F)F)c(OC)c1OC,37.3,91.8,70.4,43.6,79.5,16.3%,14.1%,7.86% (active),42.9,9.46% (active),16.4,7.37% (active),6.5% (active),31.9,56.4%,32.9,37,19.1,55.7
